Bioassay records: PubChem BioAssay, National Center for Advancing Translational Sciences (NCATS)
D3 ag – qHTS of D3 Dopamine Receptor Agonist: qHTS; actives 0.58% (n = 410,000); max activation, %; D3R DiscoveRx beta-arrestin cells, luminescence, 90 min; AID 652048, 2013; in the data active = max activation above about 30%
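Agonist mode: compounds and dopamine controls were applied to plated cells for 90 min at 37 degrees C after an overnight attachment at 1500 cells/well. Luminescent read-out followed 30 - 60 minutes at room temperature with DiscoveRx detection reagent.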
ClpP mod – qHTS Assay for Activators of ClpP. ATP-dependent Clp protease proteolytic subunit (Bacillus subtilis (strain 168)), P80244. purified B. subtilis ClpP, FRET peptide cleavage, 20 min. Potency, µM (doses to about 57.5 µM). actives 1.9% (n = 340,000). AID 651965, 2013; active = well fitted falling curve with a large enough effect; inconclusive = small, poorly fitted or top-dose-only effect; inactive = no such curve, though single readings can be large or run the other way; also: the source files actives as falling curves though it sought activators and does not explain the sign; nearly all actives have a fitted effect of over 65% in size
Target sequence (P80244 whole entry, looked up): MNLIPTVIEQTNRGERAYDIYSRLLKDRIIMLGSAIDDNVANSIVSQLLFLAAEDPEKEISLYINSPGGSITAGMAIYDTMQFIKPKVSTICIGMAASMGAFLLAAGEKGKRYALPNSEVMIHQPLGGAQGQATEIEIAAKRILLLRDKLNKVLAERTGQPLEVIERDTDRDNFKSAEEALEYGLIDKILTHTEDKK
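Purified B. subtilis ClpP, 10 microg/mL final in Tris/HCl pH8 with KCl, BSA, glycerol and Tween-20, cleaved an Abz/nitrotyrosine-quenched decapeptide. Fluorescence (ex 320, em 430) was read at 0 and 20 min at room temperature. Delta was normalized to 5.8 microM ADEP and DMSO/no-enzyme controls.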
GLP-1R agonist – qHTS of GLP-1 Receptor Agonists. Glucagon-like peptide 1 receptor (Homo sapiens), P43220. HEK293 GLP-1R CRE-luciferase, luminescence, 4-6 h; cells express a hypersensitive GLP-1R form. Potency, µM (doses to about 45.6 µM), actives largely listed as activators. actives 0.007% (n = 380,000). AID 624172, 2012
Target sequence (P43220 whole entry, looked up): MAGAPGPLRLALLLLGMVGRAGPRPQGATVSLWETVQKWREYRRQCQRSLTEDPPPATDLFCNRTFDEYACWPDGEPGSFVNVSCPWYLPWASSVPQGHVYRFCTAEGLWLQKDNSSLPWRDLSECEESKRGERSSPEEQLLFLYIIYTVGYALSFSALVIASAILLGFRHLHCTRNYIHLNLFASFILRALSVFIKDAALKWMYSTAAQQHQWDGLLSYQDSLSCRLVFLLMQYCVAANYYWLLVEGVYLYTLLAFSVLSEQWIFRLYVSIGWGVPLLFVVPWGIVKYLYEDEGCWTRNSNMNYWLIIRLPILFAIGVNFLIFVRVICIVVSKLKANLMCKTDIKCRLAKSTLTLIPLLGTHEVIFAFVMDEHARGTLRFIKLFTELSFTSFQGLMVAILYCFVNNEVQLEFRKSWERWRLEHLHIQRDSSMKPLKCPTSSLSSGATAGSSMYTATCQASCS
D3 antag – qHTS of D3 Dopamine Receptor Antagonist: qHTS. D(3) dopamine receptor (Homo sapiens), P35462. D3R cells, DiscoveRx beta-arrestin luminescence, antagonist mode; active compounds read low. max response, negative = inhibition, %. actives 2.5% (n = 360,000); in the data active = max response below about -50%; inconclusive = no clear call, values can overlap the other calls
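Cells expressing the human receptor were seeded at 1500 cells/well, incubated overnight at 37 degrees C in 5% CO2, then exposed to library compounds with dopamine controls for 90 minutes at 37 degrees C before luminescent detection.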
GLP-1R inv ag – qHTS of GLP-1 Receptor Inverse Agonists (Inhibition Mode) | Glucagon-like peptide 1 receptor (Homo sapiens), P43220 | HEK293 GLP-1R CRE-luciferase, luminescence, 24 h; GLP-1R form is constitutively active | Potency, µM (top dose mostly 38.3 µM), actives largely listed as inhibitors | actives 1.6% (n = 410,000); also: nearly all actives have a fitted effect of over 55% in size
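HEK293 cells stably co-expressing constitutively active GLP-1R and a cAMP-responsive luciferase reporter were seeded in DMEM with 10% Nu serum, given compounds after 12 h, and incubated 24 h at 37 deg C. Luminescence was then read.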
HEK293 tox – qHTS of GLP-1 Receptor Inverse Agonists: Cytotox Screen; HEK293 cAMP-luciferase reporter cells, luminescence, 24 h; AID 624418, 2012; Potency, µM (series often up to 38.3 µM), hits mostly inhibitors; actives 0.13% (n = 410,000);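 also: loss of luciferase light is scored as toxicity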
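1536-well qHTS counterscreen of the MLSMR; 200 cells/uL, 12 h pre-incubation, 23 nL cpd, 24 h at 37 deg C 5% CO2, luciferase detection reagent, 12 min RT, luminescence. Inhibition = undesired.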
Hits are given with their value; – = inactive; ? = inconclusive; · = no result given. Shown are actives, neighbours in structure and some others; about 5.7% of the full set was active somewhere. Unless noted, calls follow the shape of the dose curve; as a rule, active = well fitted curve in the direction sought with a large enough effect; inconclusive = small, poorly fitted or top-dose-only effect, or another doubt; inactive = no such curve, though single readings can be large; an effect the other way counts as inactive or inconclusive.

SMILES | D3 ag | ClpP mod | GLP-1R agonist | D3 antag | GLP-1R inv ag | HEK293 tox
Cc1cc(OCCOCCNCc2ccccc2)ccc1C(C)C | – | – | – | – | ? | ?
Cc1cc(C)n2nc(C(=O)NCc3ccccc3)nc2n1 | – | – | – | – | – | –
c1ccc(CN2CCC3(CCCc4ccccc43)CC2)cc1 | – | – | – | -105 | ? | ?
O=C1CC(SCc2nc3ccccc3[nH]2)C(=O)N1c1ccc(F)cc1 (stereo not drawn) | – | – | – | -66 | – | –
Cc1ccc(-c2cc(-c3ccc4c(c3)NC(=O)CO4)nc3c2COc2ccc(C)cc2-3)cc1 | – | – | – | · | – | –
CC(O)(c1cccc(F)c1)c1nc(-c2ccc(S(C)(=O)=O)cc2)cs1 (stereo not drawn) | – | – | – | – | – | –
O=C1Nc2ccccc2C1Cc1ccccc1 (stereo not drawn) | – | – | ? | – | – | –
COc1cccc(C(=O)N(Cc2cc3cc(C)ccc3[nH]c2=O)CC2CCCO2)c1 (stereo not drawn) | – | 31.6µM | – | – | – | ?
CCOC(=O)C1(Cc2cccc(OC)c2)CCN(Cc2cccc(O)c2)CC1 | – | · | – | – | 11µM | –
CN(CCCNC(=O)C1CCN(S(=O)(=O)N2CCC3(CC2)OCCO3)CC1)Cc1ccccc1 | – | – | – | – | – | –
COC(=O)c1ccc(C)c(NS(=O)(=O)c2ccc(OC)c(OC)c2)c1 | – | – | – | -70.0 | – | –
CCC(C)(C)C1CCC2(CC1)NC(=O)N(CC(=O)NC(C)CCc1ccccc1)C2=O (stereo not drawn) | – | – | – | – | 3.5µM | –
CCOc1ccc(-n2c(=O)c3c(C)c(C)sc3n(CC(=O)NCCc3ccccc3)c2=O)cc1 | – | – | · | · | – | –
CCOc1ccc(OCC)c(Nc2nc3ccc(C(=O)c4ccccc4)cc3n3cnnc23)c1 | – | – | · | · | – | –
CCCCNC(=O)C1CCN(Cc2ccc(OCc3ccccc3)cc2)CC1 | – | – | – | – | 7.08µM | ?
O=C(CSCc1nc2cccnc2n1C1CCCCC1)NCc1cccc(Br)c1 | – | – | · | · | ? | –
COc1ccccc1NS(=O)(=O)c1cc([N+](=O)[O-])ccc1N/N=C/c1sc(N2CCOCC2)nc1-c1ccccc1 | – | – | – | -84 | – | –
CCN(CC)S(=O)(=O)c1ccc(-c2nnc(SCC(=O)N3CCOCC3)o2)cc1 | – | – | – | -63.5 | – | –
Cc1cccc(N(C)c2nc3ccc(C(=O)c4ccccc4)cc3n3c(C)nnc23)c1 | – | – | · | · | – | –
CCS(=O)(=O)c1ccccc1C(=O)Nc1ccc(-c2nc3ccccc3s2)cc1 | – | – | · | · | – | –
CN(CC(=O)Nc1cc(Cl)cc(Cl)c1)Cc1cccs1 | – | · | – | – | 12.6µM | –
COC(=O)C(c1ccccc1)C(CC(=O)c1ccccc1)c1ccccc1 (stereo not drawn) | – | – | – | – | – | –
CC1CCN(C(=S)c2cn(Cc3ccc(F)cc3)c3ccccc23)CC1 | – | – | – | – | 7.1µM | –
CSc1ccc(CN(C)C(=O)c2cc(S(=O)(=O)NCc3ccccc3)ccc2C)cc1 | – | – | – | – | ? | –
CCN(CC)CCC(C)OC(c1ccccc1)c1ccccc1 (stereo not drawn) | – | – | – | -53.1 | ? | –
SMILES | D3 ag | ClpP mod | GLP-1R agonist | D3 antag | GLP-1R inv ag | HEK293 tox
CC(CNC(=O)Cn1c(-c2cccs2)cc2cc(Cl)ccc21)c1ccccc1 (stereo not drawn) | – | 25.1µM | · | · | – | –
COc1ccc(C(=O)CSc2cc(C)[nH]c(=O)n2)cc1 | – | – | – | -51 | – | –
CCCCOc1ccc(CSC2=NCCN2)cc1[N+](=O)[O-] | – | – | – | – | 10µM | ?
Cc1cccc(C)c1NC(=O)c1cc(S(N)(=O)=O)c(Cl)cc1O | – | · | – | · | · | ·
CC(=O)c1cccc(CN2CCC(C(=O)Nc3cccc(-c4ccn[nH]4)c3)CC2)c1 | – | – | – | – | ? | –
CN(C)CCNC(=O)c1cccc2ccc(-c3ccc(-c4ccccc4)cc3)nc12 | – | ? | – | – | ? | ?
CN(C)c1ccc(C(C(=O)NC2CCCCC2)N(Cc2ccco2)C(=O)c2snc(C(N)=O)c2N)cc1 (stereo not drawn) | – | – | – | – | 2µM | ?
CC(Sc1ccc(Cl)cc1)C(=O)NCC(c1ccco1)N1CCCCC1 (stereo not drawn) | – | – | – | – | 11.2µM | –
O=[N+]([O-])c1ccccc1N/N=C/c1c[nH]c2ccccc12 | – | – | – | -52 | – | ?
O=S(=O)(Nc1ccc(-c2ccc(N3CCCC3)nn2)cc1)c1ccc(OC(F)(F)F)cc1 | – | – | · | · | ? | –
Cc1cccc(Cn2c(=O)n(-c3cc(C)cc(C)c3)c(=O)c3oc4ccccc4c32)c1 | – | – | · | · | – | –
O=C(COc1ccc(Br)cc1)NNC(=O)Cc1ccc(S(=O)(=O)N2CCOCC2)s1 | – | – | – | – | ? | –
Oc1ccc(CNCC2COc3ccccc3O2)cc1 (stereo not drawn) | – | – | – | -73 | – | –
O=C1NC[C@@H](c2ccccc2)OC(=O)[C@H](Cc2ccc(F)cc2)C/C=C\C[C@@H]1CC(=O)N(CCO)Cc1ccccc1 | – | – | – | -67 | ? | ?
CCCCOC(=O)c1ccc(Nc2ncnc3c2cnn3-c2cccc(C)c2)cc1 | – | – | · | · | – | –
COC(=O)[C@@]12C[C@@H](CC(=O)NCc3ccccc3)C(=O)N(Cc3ccc4c(c3)OCO4)C1=CCC(C)(C)C2 | – | – | · | ? | ? | –
Cc1cc(C)n(-c2nc(NCC(C)O)c3c4c(sc3n2)COC(C)(C)C4)n1 (stereo not drawn) | – | 28µM | – | – | – | ?
CC(=O)C1=C(C)NC2=C(C(=O)c3ccccc32)C1c1ccccc1 (stereo not drawn) | – | · | – | -52.3 | – | –
O=C(NCc1cccc(F)c1)c1ccc(CS(=O)c2ccccc2Cl)o1 (stereo not drawn) | – | – | · | · | – | –
O=C(Cc1ccc(OCCCCc2ccccc2)cc1)NO | · | – | · | · | · | ·
Cc1cc(C)c(S(=O)(=O)NC2CC(C)(C)NC(C)(C)C2)cc1Br | – | – | – | – | 11µM | –
